# Inconclusive results are not listed. Unmarked numbers belong to inactive results. The source made the active and inactive calls. The call rests on the fitted dose curve; in most records, active means well fitted curve in the direction sought with a large enough effect; inconclusive means small, poorly fitted or top-dose-only effect, or another doubt; inactive means no such curve, though single readings can be large; an effect the other way counts as inactive or inconclusive.
# Assay: Quantitative High-Throughput drug screen in 47 multiple myeloma cell lines against the NCATS MIPE library collection: KHM11_PLB cell viability assay (AID 1918962); further: nearly all actives have a fitted effect of over 35% in size
# Conditions: KHM11 myeloma cell viability, CellTiter-Glo ATP luminescence, 48 h; series mostly up to 45.8 µM; viability, % of DMSO control: at the top concentration
# Method in brief: (§1)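 Relative luminescence from CellTiter-Glo served as the viability signal, referenced to DMSO-treated (100%) and cell-free medium (0%) controls. Treatment lasted 48 hours at 37C with 500 cells per well.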
# Potency means the concentration at half of the fitted maximal effect.
Structure (SMILES),"viability, % of DMSO control [%]",Potency
CCC[C@H](Nc1nc(-c2ccc(NC(=O)NCC)c(OC)c2)ncc1C)c1cccnc1,70,
O=C(O)CCNc1cc(N2CCc3ccccc3CC2)nc(-c2ccccn2)n1,86.9,
CNC(=O)[C@H](Cc1ccccc1)NC(=O)[C@H](CC(C)C)[C@H](CSc1cccs1)C(=O)NO,69.9,
COc1ccc(C=CC(=O)Nc2ccccc2C(=O)O)cc1OC,103,
CC1CCN(c2cc(N3CCN(C)CC3)ccc2NC(=O)c2cc(C#N)c[nH]2)CC1,149,
CN(C)c1ccccc1CN1CCCN(Cc2ccccc2N(C)C)C1c1ccncc1,,3.32 µM (active)

# Assay: Quantitative High-Throughput drug screen in 47 multiple myeloma cell lines against the NCATS MIPE library collection: JIM3_ECACC cell viability assay (AID 1918963; further: nearly all actives have a fitted effect of over 35% in size)
# Conditions: JIM3 myeloma viability, CellTiter-Glo ATP, 48 h; series mostly up to 45.8 µM; viability, percent of control: at the top concentration
# Method in brief: as §1
Structure (SMILES),"viability, percent of control",Potency
Cn1cc(-c2ccc3nnc(Sc4ccc5ncccc5c4)n3n2)cn1,123%,
CCNC(=O)c1noc(-c2cc(C(C)C)c(O)cc2O)c1-c1ccc(CN2CCOCC2)cc1,,0.0743 µM (active)
CCCCn1c(=O)n(Cc2ccccc2F)c(=O)c2[nH]c(Cc3ccc(NC(C)=O)cc3)nc21,,23.5 µM (active)
C[C@@H]1[C@H](O)[C@@H](C)C=CC=CC=CC=CC=CC=CC=C[C@H](O[C@@H]2O[C@H](C)[C@H](O)[C@H](N)[C@@H]2O)C[C@@H]2O[C@](O)(C[C@@H](O)C[C@@H](O)[C@H](O)CC[C@@H](O)C[C@@H](O)CC(=O)O[C@H]1C)C[C@H](O)[C@@H]2C(=O)O,,3.32 µM (active)
NC(=O)c1ccc(N(C(N)=O)c2c(F)cccc2F)nc1-c1ccc(F)cc1F,,11.8 µM (active)
CC1(COc2ccc3c(c2)ncn3-c2ccc3cccc(N4CCC(N)CC4)c3n2)COC1,,0.0118 µM (active)
OCCn1cc(-c2ccc3c(c2)CCC3=NO)c(-c2ccncc2)n1,102%,
O=C(O)C1=NC(C(=O)O)CC(C=CN2c3cc(O)c(OC4OC(CO)C(O)C(O)C4O)cc3CC2C(=O)O)=C1 (stereo not given),130%,
CCc1cccc(CC)c1NC(=O)N1Cc2[nH]nc(NC(=O)c3ccc(N4CCN(C)CC4)cc3)c2C1,,4.69 µM (active)
COc1ccc(-c2oc3c(CC=C(C)C)c(O)cc(O)c3c(=O)c2O)cc1,138%,
NC(=O)c1nnn(Cc2cc(Cl)c(C(=O)c3ccc(Cl)cc3)c(Cl)c2)c1N,,26.4 µM (active)
CN(C)CCCNC(=O)c1ccc(-c2cc(O)c3ncccc3c2)cc1,,23.5 µM (active)
CC(=O)O[C@]1(C(C)=O)CC[C@H]2[C@@H]3C=C(Cl)C4=CC(=O)[C@@H]5C[C@H]5[C@]4(C)[C@@H]3CC[C@@]21C,,23.5 µM (active)
CN(C)CCOc1cc(-c2cn[nH]c2)ccc1NC(=O)C1COc2ccccc2O1 (stereo not given),,18.7 µM (active)
CN1CC(=O)NC1=NC(=O)Nc1cccc(Cl)c1,,13.2 µM (active)
C[C@]12CC[C@@H]3c4ccc(O)cc4CC[C@H]3[C@H]1[C@@H](O)[C@@H](O)[C@H]2O,131%,
COc1ccc(CCC(=O)Nc2nc3ccc(Cl)cc3s2)cc1OC,,14.8 µM (active)
COc1cc2ncnc(Nc3cc(Br)c(O)c(Br)c3)c2cc1OC,,0.935 µM (active)
COc1cc(Nc2nc3ccccc3nc2NS(=O)(=O)c2ccc(NC(=O)c3ccc(C)c(OC)c3)cc2)cc(OC)c1,,13.2 µM (active)
CCNC(=O)Nc1ccc(Oc2ncnc(N)c2C=NOC)cc1Cl,,9.35 µM (active)
C[C@]12C=CC(=O)C=C1CC[C@@H]1[C@@H]2[C@@H](O)C[C@@]2(C)[C@@H]1CC[C@]2(O)C(=O)CO,103%,
CC(C)(C)c1[nH]cnc1C=c1[nH]c(=O)c(=Cc2ccccc2)[nH]c1=O,3.61% [at 92.2 µM],
CN1CCN(c2ncc(-c3cc(Cl)cc(Cl)c3Cl)c(N)n2)CC1,128%,
COc1ccc(C=CC(=O)Nc2ccccc2C(=O)O)cc1OC,111%,
CO[C@@H]1C(N(C)C(=O)c2ccccc2)C[C@H]2O[C@]1(C)n1c3ccccc3c3c4c(c5c6ccccc6n2c5c31)C(=O)NC4=O (stereo not given in full),,6.62 µM (active)
CC1CCN(c2cc(N3CCN(C)CC3)ccc2NC(=O)c2cc(C#N)c[nH]2)CC1,116%,
Nc1ccn([C@@H]2O[C@H](CO)[C@@H](O)[C@H]2O)c(=O)n1,86.9%,

# Assay: Quantitative High-Throughput drug screen in 47 multiple myeloma cell lines against the NCATS MIPE library collection: JIM1_ECACC cell viability assay (AID 1918964)
# Conditions: JIM1 myeloma viability, CellTiter-Glo ATP luminescence, 48 h; series mostly up to 45.8 µM; viability (% of DMSO): at the top concentration
# Method in brief: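 Luminescent ATP measurement with CellTiter-Glo gives viability, scaled between DMSO-only wells (100%) and media-only wells (0%). Cells, 500 per well, faced library compounds for 48 hours at 37C.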
Structure (SMILES),Potency,viability (% of DMSO)
CCCCn1c(=O)n(Cc2ccccc2F)c(=O)c2[nH]c(Cc3ccc(NC(C)=O)cc3)nc21,0.0042 µM (active),
NC(=O)c1ccc(N(C(N)=O)c2c(F)cccc2F)nc1-c1ccc(F)cc1F,,94%
O=C(O)C1=NC(C(=O)O)CC(C=CN2c3cc(O)c(OC4OC(CO)C(O)C(O)C4O)cc3CC2C(=O)O)=C1 (stereo not given),,156%
CCc1cccc(CC)c1NC(=O)N1Cc2[nH]nc(NC(=O)c3ccc(N4CCN(C)CC4)cc3)c2C1,,87.6%
COc1ccc(-c2oc3c(CC=C(C)C)c(O)cc(O)c3c(=O)c2O)cc1,,148%
CCCCCCOC(=O)N=C(N)c1ccc(NCc2nc3cc(C(=O)N(CCC(=O)OCC)c4ccccn4)ccc3n2C)cc1,8.33 µM (active),
C[C@@H]1CCO[C@H]2Cn3cc(C(=O)NCc4ccc(F)cc4F)c(=O)c(O)c3C(=O)N12,23.5 µM (active),
CCNC(=O)Nc1ccc(Oc2ncnc(N)c2C=NOC)cc1Cl,2.64 µM (active),
CC(C)(C)c1[nH]cnc1C=c1[nH]c(=O)c(=Cc2ccccc2)[nH]c1=O,,3.45% [at 92.2 µM]
CN1CCN(c2ncc(-c3cc(Cl)cc(Cl)c3Cl)c(N)n2)CC1,23.5 µM (active),
COc1ccc(C=CC(=O)Nc2ccccc2C(=O)O)cc1OC,,98%
CC1CCN(c2cc(N3CCN(C)CC3)ccc2NC(=O)c2cc(C#N)c[nH]2)CC1,,115%
